Unmarked numbers belong to inactive results. Calls of active or inactive are those of the source. Rule as the data show it, unless noted: active = inhibition above about 30%; inactive = the rest.
Molecular target: Nuclear receptor coactivator 3 (Homo sapiens) (UniProt Q9Y6Q9)
Assay: NCOA3 GAL4-fusion reporter inhibition – cell-based, luminescence, quadruplicate, confirmation (AID 588792;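 active = mean inhibition over 43.08%, the solvent-only control mean plus 3 SD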;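 also: 0% = DMSO treated cells and 100% = gossypol at 36 µM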)
Settings: HEK293 GAL4-SRC3 luciferase reporter, at 3.6 µM, stronger effect = higher value

Chain of Nuclear receptor coactivator 3 (Homo sapiens) (Q9Y6Q9 whole entry, looked up, the tested form may be a part): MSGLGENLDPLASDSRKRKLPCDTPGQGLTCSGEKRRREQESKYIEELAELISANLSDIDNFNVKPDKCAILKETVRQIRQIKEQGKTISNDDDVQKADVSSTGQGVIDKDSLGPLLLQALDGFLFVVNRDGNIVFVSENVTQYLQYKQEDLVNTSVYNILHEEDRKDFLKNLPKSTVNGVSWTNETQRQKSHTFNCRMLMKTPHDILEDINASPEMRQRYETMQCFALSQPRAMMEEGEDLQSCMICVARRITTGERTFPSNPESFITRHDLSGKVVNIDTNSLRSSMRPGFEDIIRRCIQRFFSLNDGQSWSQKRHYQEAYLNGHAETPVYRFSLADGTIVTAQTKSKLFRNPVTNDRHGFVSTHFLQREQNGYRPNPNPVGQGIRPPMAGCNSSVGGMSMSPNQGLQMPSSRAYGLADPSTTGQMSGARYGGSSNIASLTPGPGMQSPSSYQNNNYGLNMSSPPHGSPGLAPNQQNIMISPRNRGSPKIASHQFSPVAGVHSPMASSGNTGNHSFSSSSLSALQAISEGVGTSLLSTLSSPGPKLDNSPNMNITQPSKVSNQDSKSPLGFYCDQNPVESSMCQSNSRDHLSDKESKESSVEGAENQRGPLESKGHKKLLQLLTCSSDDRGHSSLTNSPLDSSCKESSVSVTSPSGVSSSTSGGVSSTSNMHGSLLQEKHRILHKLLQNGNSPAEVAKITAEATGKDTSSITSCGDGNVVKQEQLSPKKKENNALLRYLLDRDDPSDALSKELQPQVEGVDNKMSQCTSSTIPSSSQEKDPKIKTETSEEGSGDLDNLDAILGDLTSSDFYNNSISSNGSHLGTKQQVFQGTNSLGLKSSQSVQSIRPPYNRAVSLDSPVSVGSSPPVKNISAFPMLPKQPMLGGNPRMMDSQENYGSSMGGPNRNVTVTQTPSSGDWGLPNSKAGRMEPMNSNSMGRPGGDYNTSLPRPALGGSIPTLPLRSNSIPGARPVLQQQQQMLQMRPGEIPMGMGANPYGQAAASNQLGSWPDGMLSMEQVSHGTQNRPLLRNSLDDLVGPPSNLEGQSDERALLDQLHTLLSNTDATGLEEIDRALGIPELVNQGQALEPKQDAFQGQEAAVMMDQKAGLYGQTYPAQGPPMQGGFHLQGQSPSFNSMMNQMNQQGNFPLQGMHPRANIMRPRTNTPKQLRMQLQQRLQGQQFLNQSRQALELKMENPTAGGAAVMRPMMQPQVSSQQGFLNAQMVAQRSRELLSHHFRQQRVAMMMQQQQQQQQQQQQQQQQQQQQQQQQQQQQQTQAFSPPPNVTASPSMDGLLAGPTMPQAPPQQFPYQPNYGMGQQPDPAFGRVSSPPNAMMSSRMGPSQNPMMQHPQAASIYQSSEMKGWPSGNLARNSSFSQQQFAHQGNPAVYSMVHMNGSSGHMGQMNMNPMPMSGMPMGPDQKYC

Structure (SMILES) | inhibition
CC(=O)Nc1ccc(SCC(=O)c2cc(C)n(-c3ccccc3)c2C)cc1 | 30.3%
OC1c2cc(Br)ccc2N=C2CCCN21 (centres undefined) | 44.3% (active)
Cc1ccc(C2NC(=O)CCC2[N+](=O)[O-])cc1 (centres undefined) | -3.62%
CCCOc1ccc(/C=N/Nc2ccccc2[N+](=O)[O-])c(O)c1 | 27.7%
CNC(=O)c1ccc(NC(=O)C2CCN(c3ncnc4sc(C)c(C)c34)CC2)cc1 | 51.6% (active)
O=[N+]([O-])c1cccc2c1ccc1ncccc12 | 33%
O=C(N/N=C/c1cc(Cl)ccc1O)c1ccc(Br)cc1 | 55.7% (active)
C#CCN(C[C@@H]1[C@@H](OC(=O)NCCCCCC)[C@@H](OC(=O)NCCCCCC)Cn2c(=O)ccc(=O)n21)S(=O)(=O)c1ccc(C)cc1 | 23.3%
CCCc1c(C)nc2ccccc2c1SCCC#N | 29.6%

Test system: transactivating tegument protein VP16 (Human herpesvirus 1), Gal4-VP16 luciferase reporter
Assay: repression of VP16-driven luciferase reporter – cell-based, luminescence, high throughput, counter-screen for SRC3 inhibitor project (AID 588794)
Settings: mammalian cells, at 3.6 µM, stronger effect = higher value

Structure (SMILES) | inhibition
Cc1ccc(CNc2ncnc3ccc(-c4ccoc4C)cc23)o1 | 52% (active)
O=C(Nc1c2ccccc2nc2ccccc12)C(Cl)(Cl)Cl | 10.5%
O=[N+]([O-])c1ccc(O)c(/C=N/Nc2ccccn2)c1 | 41.6% (active)
COc1ccc(-c2csc(NC(=O)C3CCN(c4ncnc5sc(C)c(C)c45)CC3)n2)cc1OC | 58.1% (active)
CN(C)CCCN1C(=O)c2cccc3c([N+](=O)[O-])ccc(c23)C1=O | 5.35%
Cc1cc(C(=O)COC(=O)c2cccc(NS(C)(=O)=O)c2)c(C)n1CC1CCCO1 (centres undefined) | -22.1%
O=C(NN=C(c1ccccc1)c1ccccn1)c1ccccc1 | 42.1% (active)
Cc1ccc(NC(=O)c2cc3ccccc3oc2=O)cc1S(=O)(=O)N(C)C | 78.5% (active)
O=c1[nH]c(=S)ccn1C1OC(CO)C(O)C1O (centres undefined) | -0.78%
Cc1nn(Cc2ccc(Cl)cc2)c(C)c1NC(=O)c1cc(-c2ccc3c(c2)OCO3)on1 | 50.3% (active)
Cc1cccc(CNc2ncnc3ccc(-c4ccoc4)cc23)c1 | 40.7% (active)
CC(=O)NS(=O)(=O)c1ccc(NC(=O)/C=C/c2cn(-c3ccccc3)nc2-c2ccccc2)cc1 | 0.43%
CCSCCc1nnc(NC(=O)Nc2cccc(C(F)(F)F)c2)s1 | 43.8% (active)
CCN(CC)CCNC(=O)c1ccc2c(c1NCCO)C(=O)c1ccccc1C2=O | -1.86%
COc1ccc(-c2c[n+]3c(n2-c2ccccc2)CCCCC3)cc1 | 39.6% (active)
O=S(=O)(/C(=C\c1ccc(C(F)(F)F)cc1)c1nc2ccccc2[nH]1)c1ccccc1 | 25.6%
O=C(N/N=C/c1cc(Br)ccc1O)c1ccncc1 | 34.2% (active)
CC(C)c1nc(NCCO)c(C#N)c2c1CCCC2 | 30% (active)
COC(=O)c1cc(N/C(N)=N/c2nc(C)cc(C)n2)cc(C(=O)OC)c1 | 55.4% (active)
O=C(N/N=C(\c1ccccc1)c1ccccn1)c1ccccc1Cl | 22.1%

Structure (SMILES) | inhibition
Fc1ccc(NC(=S)NNc2ncc(C(F)(F)F)cc2Cl)c(F)c1 | 23%
CN(C)c1ccc(CNC(=O)CCNS(=O)(=O)c2cc(Br)cnc2N)cc1 | 19.3%
CC(C)(C)OC(=O)NCCCC[C@H](NC(=O)c1nc[nH]c1C(=O)N[C@@H](CCCCNC(=O)OC(C)(C)C)C(=O)OC(C)(C)C)C(=O)OC(C)(C)C | -9.56%
O=C(Nc1ccc(Cn2cccn2)cc1)c1ccc(COc2cccc(Br)c2)cc1 | 42.6% (active)
Cn1c(=N)n(CC(=O)c2ccc(Cl)c(Cl)c2)c2ccccc21 | -30.2%
CC1CCN(c2nc3ccc(C(=O)O)cc3s2)CC1 | -7.13%
COc1ccc(CNc2nn3c(-c4cccc(C(=O)N(C)C)c4)cnc3s2)cc1 | 30.7% (active)
NC(=O)c1sc2nccc(Nc3ccccc3)c2c1N | 47.7% (active)
NNC(=O)c1cnn(Cc2ccccc2)c1N | 2.66%
N=c1c2c(-c3ccccc3)c(-c3ccccc3)n(Cc3ccco3)c2ncn1CCCO | 52.6% (active)
C/C(=N\NC(=O)c1nnn(-c2nonc2N)c1-c1ccccc1)c1ccccc1O | 44.6% (active)
CC(=O)Nc1ccc(SCC(=O)c2cc(C)n(-c3ccccc3)c2C)cc1 | 19.6%
OC1c2cc(Br)ccc2N=C2CCCN21 (centres undefined) | 37.3% (active)
Cc1ccc(C2NC(=O)CCC2[N+](=O)[O-])cc1 (centres undefined) | -1.77%
CCCOc1ccc(/C=N/Nc2ccccc2[N+](=O)[O-])c(O)c1 | 5%
CNC(=O)c1ccc(NC(=O)C2CCN(c3ncnc4sc(C)c(C)c34)CC2)cc1 | 35.5% (active)
O=[N+]([O-])c1cccc2c1ccc1ncccc12 | 11.7%
O=C(N/N=C/c1cc(Cl)ccc1O)c1ccc(Br)cc1 | 40.1% (active)
C#CCN(C[C@@H]1[C@@H](OC(=O)NCCCCCC)[C@@H](OC(=O)NCCCCCC)Cn2c(=O)ccc(=O)n21)S(=O)(=O)c1ccc(C)cc1 | 31.7% (active)
CCCc1c(C)nc2ccccc2c1SCCC#N | 29%
